Screening results: PubChem BioAssay, National Center for Advancing Translational Sciences (NCATS)
Hsp90 Hop PPI = changes Hsp90-Hop TPR2A binding signal, up or down; actives 0.44% (n = 71,000); AID 595; AlphaScreen TPR2A-His6 binding biotin-Hsp90 C-terminal peptide; Potency, µM (highest dose often 57 µM); active = well fitted curve in either direction with a large enough effect; inconclusive = small, poorly fitted or top-dose-only effect, or another doubt
UbGFP stabilizer = ubiquitin-GFP accumulation via proteasome inhibition; Potency, µM (highest dose often 45.9 µM), hits mostly activators; Ubiquitin-GFP reporter cells, proteasome inhibition, GFP fluorescence; response scale: untreated = 0%, 10 µM MG-132 = 100%; 67,000 tested, under 10 active; active = well fitted activation curve with a large enough effect, not every such curve was filed as active; inconclusive = small, poorly fitted or top-dose-only effect, or another doubt; inactive = no such curve, though single readings can be large or run the other way
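Proteasome blockade was scored as a rise in GFP-expressing U2OS cells carrying a ubiquitin(G76V)-GFP construct, imaged after 4 hr compound treatment at 37 °C across a 46 uM–2.9 nM series.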
Tau fil binding = tau filament binding. actives 2% (n = 71,000). Potency, µM (doses to about 57.1 µM). recombinant tau filaments, thioflavin S fluorescence, 15 h; filaments grown with octadecylsulfate alongside compound. P10636;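 note: actives lower thioflavin S fluorescence by blocking filaments or displacing dye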
Target sequence (P10636 whole entry, looked up): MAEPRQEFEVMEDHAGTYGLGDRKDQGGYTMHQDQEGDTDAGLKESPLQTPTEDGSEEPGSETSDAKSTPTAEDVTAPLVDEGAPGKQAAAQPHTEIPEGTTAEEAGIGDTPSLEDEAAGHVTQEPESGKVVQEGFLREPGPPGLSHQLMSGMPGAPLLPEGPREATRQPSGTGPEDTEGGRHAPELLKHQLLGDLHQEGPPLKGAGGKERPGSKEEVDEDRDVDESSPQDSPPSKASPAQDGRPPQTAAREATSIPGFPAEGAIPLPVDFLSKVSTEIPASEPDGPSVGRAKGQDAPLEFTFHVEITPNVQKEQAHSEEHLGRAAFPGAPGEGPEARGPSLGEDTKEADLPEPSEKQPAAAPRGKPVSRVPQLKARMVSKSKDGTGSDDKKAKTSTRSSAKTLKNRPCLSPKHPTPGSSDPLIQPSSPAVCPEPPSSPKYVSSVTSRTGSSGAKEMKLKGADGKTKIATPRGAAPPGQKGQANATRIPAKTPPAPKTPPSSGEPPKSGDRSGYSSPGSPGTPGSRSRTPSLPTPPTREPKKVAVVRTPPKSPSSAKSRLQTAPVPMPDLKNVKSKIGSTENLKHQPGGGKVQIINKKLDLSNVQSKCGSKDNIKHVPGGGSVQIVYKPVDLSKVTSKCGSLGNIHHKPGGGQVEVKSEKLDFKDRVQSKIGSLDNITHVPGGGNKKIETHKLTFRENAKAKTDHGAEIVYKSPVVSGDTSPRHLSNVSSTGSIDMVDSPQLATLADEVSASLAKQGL
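Tau 2 uM in ThS buffer dispensed; compound added; 60 uM ODS added (finals 1 uM tau, 30 uM ODS); 15 h 37 C; fluor ex450/em510.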
Epigenetic mod = derepresses silenced GFP locus in mouse C127i cells | mouse C127i GFP locus derepression, cytometry, 30 h | Potency, µM (doses to about 46.1 µM) | actives 0.09% (n = 68,000)
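Murine C127i mammary cells carrying a silenced, stably integrated CMV-driven GFP reporter were treated with compound for 30 hours at 37 C. After PBS washes, GFP-positive cells were counted by laser-scanning microplate cytometry.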
HBB splicing = alters splicing of the hemoglobin beta chain | HBB splicing reporter cell assay, activation; EGFP reporter with mutant IVS2-654 intron; response scale: normalised to 500 nM splice-correcting PNA | actives 0.06% (n = 65,000) | Potency, µM (top dose mostly 46.1 µM), most hits filed as activators
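Compounds were applied for 2 days to HeLa EGFP-654 cells, 500/well in Optimem with 2% FCS. The reporter's EGFP is disrupted by mis-splicing of beta-globin intron IVS2-654. Readout: summed well GFP fluorescence from 488 nm laser scanning; reference was 500 nM antisense […] 654 PNA.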
ERK AVP block = blocks ERK signaling stimulated by vasopressin; HEK293-V1b, vasopressin-stimulated pERK AlphaScreen; Potency, µM (doses to about 57.5 µM), usual class: inhibitors; actives 0.99% (n = 72,000); AID 995; note: nearly all actives have a fitted effect of over 55% in size
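HEK293 cells stably expressing V1b receptor, preincubated 30 min at 37 °C with compound, then stimulated 5 min with 25 nM vasopressin. Phospho-ERK by AlphaScreen SureFire after 5 h RT; normalized to DMSO and vasopressin; AC50 by Hill fit.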
Each line names hits and unclear results; the compound was inactive in the other large screens; ! = not confirmed by another sample. An excerpt weighted towards active compounds, which were near 3% of everything screened. Unless noted, calls come from the whole dose curve; as a rule, active = well fitted curve in the direction sought with a large enough effect; inconclusive = small, poorly fitted or top-dose-only effect, or another doubt; inactive = no such curve, though single readings can be large; an effect the other way counts as inactive or inconclusive.

CN1C(=O)CSc2ccc(NC(=O)N3CCN(c4ccccn4)CC3)cc21	ERK AVP block inconclusive
COc1ccccc1C1CC(=O)Nc2cc3c(cc21)OCCO3 (stereo unspecified)	none
CC(Cc1ccc(O)c(O)c1)(NN)C(=O)O (stereo unspecified)	none (no result: Hsp90 Hop PPI, UbGFP stabilizer, Tau fil binding, Epigenetic mod, HBB splicing)
CCOC(=O)C1=C(C)NC(=O)NC1/C(C)=C/c1ccccc1 (stereo unspecified)	ERK AVP block 31.6µM
CC(C)c1ccc2oc(-c3cc(N)ccc3O)nc2c1	Tau fil binding 3.2µM
Nc1nc(Cl)cc(NCCO)n1	none
Clc1ccc(CSCc2ccc(Cl)cc2Cl)c(Cl)c1	none
COc1ccc(NCc2nnc(SCC(=O)Nc3cc(C)cc(C)c3)o2)cc1	none (no result: HBB splicing)
O=c1c(-c2ccccc2)nc2cnc(N3CCNCC3)nc2n1C1CC1	none
COc1cccc(-c2nc(=S)c3c(n2Cc2ccco2)CCCC3)c1	Tau fil binding 16µM
CCn1c(SCC(=O)N2CCCC2)nc2c1c(=O)n(C)c(=O)n2C	ERK AVP block 20µM
Clc1ccc(-c2noc(CN3CCCCC3)n2)cc1	ERK AVP block inconclusive
Clc1ccccc1-c1nccc(NCc2cccs2)n1	ERK AVP block 15.8µM
Cn1c(C(=O)NCc2ccc3c(c2)OCO3)cc2sccc21	none
Clc1ccc(-c2nnc(N3CCCC3)nn2)cc1	Tau fil binding 12.6µM
COC(=O)C/C=C\[C@@H](C)[C@@H](/C=N\O[C@@H](C)c1cc(-c2c(C)cc(C)cc2C)no1)OC	none (no result: Hsp90 Hop PPI, UbGFP stabilizer, Tau fil binding, Epigenetic mod)
CCOc1ccc2nc(N3CCC(C(=O)N4CCN(c5ccccn5)CC4)CC3)sc2c1	ERK AVP block 20µM
O=C(O)c1ccc(OCc2ccccc2)c(Cl)c1	none
O=C(COC(=O)c1cc(-c2cccs2)nc2ccccc12)NCc1ccco1	Tau fil binding 15.8µM, ERK AVP block inconclusive
C[C@@H]1C(=O)N(C)C(=O)c2nc[nH]c21	none
Nc1ncnc2nn([C@H]3O[C@@H](CO)[C@@H](O)[C@H]3O)nc12	none
Cc1ccc2nsnc2c1S(=O)(=O)N1CCN(Cc2ccc3c(c2)OCO3)CC1	Tau fil binding 16µM
NS(=O)(=O)c1ccc(N=Nc2nc3[nH]c(=O)[nH]c(=O)c3[nH]2)cc1	none
c1cncc(CNCc2cccnc2)c1	none
Cc1cc(-c2ccc(N=Nc3cc(S(=O)(=O)O)c4ccccc4c3N)c(C)c2)ccc1N=Nc1cc(S(=O)(=O)O)c2ccccc2c1N	Hsp90 Hop PPI 1.26µM, Tau fil binding 0.02µM, ERK AVP block inconclusive (no result: UbGFP stabilizer, Epigenetic mod)
CCN(CC)CCNC(=O)Cc1nn(CC)c(=O)c2ccccc12	none
N#C/C(=C/c1ccc(N2CCCCCC2)o1)c1ccc(F)cc1	Tau fil binding inconclusive, Epigenetic mod 3.16µM, HBB splicing inconclusive, ERK AVP block 25.1µM
COc1ccc(CCNC(=O)c2cc3c(=O)n4cccc(C)c4nc3n(Cc3ccncc3)c2=N)cc1	Tau fil binding 3.2µM
CCCc1cc(COC)c(C#N)c(=O)[nH]1	none
Cc1nc(NCc2ccccc2)c2nc(-c3ccccc3)n(CCCN3CCCCC3C)c2n1 (stereo unspecified)	none (no result: Epigenetic mod)
Cn1c(-c2ccc(F)cc2)cnc1SCC(=O)Nc1ccccc1N1CCOCC1	Hsp90 Hop PPI inconclusive, ERK AVP block 32µM (no result: HBB splicing)
O=C(CCN1CCCCC1)c1csc2ccccc12	none
CC(=O)O[C@H]1CC[C@]2(C)C(=CC[C@H]3[C@H]4C[C@H]5O[C@]6(CC[C@H](C)CN6)[C@H](C)[C@@H]5[C@]4(C)CC[C@@H]32)C1	none
CCNc1ncc2nc(-c3ccccc3)c(=O)n(-c3ccc(OC)cc3)c2n1	Hsp90 Hop PPI 4µM
COc1ccc(Nc2nc(N)nc(SCc3nnc(C)s3)n2)cc1	none
Cc1cc2ccc(OC(=O)c3ccc(N=C(N)N)cc3)cc2oc1=O	none
CC1=C/C(=N/O)C([C@H]2C=C(C)CC(C)(C)[C@@H]2O)C(C)(C)C1 (stereo partly specified)	none
CC(C)CC(=O)Nc1ccc(-c2cn3ccsc3n2)cc1	Tau fil binding 12.6µM
Cc1ccnc(SCC(=O)N2CCN(c3cccc(Cl)c3)CC2)n1	none
CN(CCOc1ccc(C[C@H](Nc2ccccc2C(=O)c2ccccc2)C(=O)O)cc1)c1ccccn1	Tau fil binding 39.8µM!
c1ccc(CNCCN2CCNCC2)nc1	Hsp90 Hop PPI 4µM
CC(C)(C)N1C(=O)Cc2c1nc(N)c1c(N)nc(N3CCCCC3CO)c(C#N)c21 (stereo unspecified)	Hsp90 Hop PPI inconclusive, Tau fil binding 7.9µM
CC(/C=C/C=C(C)/C=C/C(=O)O)=C\C=C\C=C(C)\C=C\C=C(C)\C=C\C(=O)O	Tau fil binding 3.16µM (no result: UbGFP stabilizer, Epigenetic mod)
COc1ccc(N2CCN(Cc3nc4c(c(=O)n(C)c(=O)n4C)n3CCc3ccccc3)CC2)cc1	Tau fil binding 13µM (no result: Epigenetic mod, ERK AVP block)
COc1ccc(-c2c(=O)n(OCc3ccccn3)c3ccccc3[n+]2[O-])cc1OC	Tau fil binding 2.51µM, ERK AVP block inconclusive
Cc1onc(-c2c(Cl)cccc2Cl)c1C(=O)Nc1ccc2c(c1)OCO2	Tau fil binding 3.2µM
CN1C(=O)CSc2ccc(NC(=O)Nc3ccccn3)cc21	Tau fil binding 10µM, ERK AVP block inconclusive (no result: UbGFP stabilizer)
Cc1cccn2c(=O)c3cc(C(=O)NC4CCCC4)c(=N)n(C4CCCC4)c3nc12	Tau fil binding 0.4µM (no result: HBB splicing)
O=C(Nc1cccc(S(=O)(=O)C(F)F)c1)c1ccc(Cl)c(S(=O)(=O)N2CCOCC2)c1	ERK AVP block 13µM
CCn1c(SCc2ccc(C#N)cc2)nnc1-c1ccc(S(=O)(=O)N2CCCCC2)cc1	ERK AVP block 25µM (no result: HBB splicing)
O=C(Nc1ccc2c(c1)OCO2)c1cc(C2CC2)on1	none
CCCn1c(-c2ccc(F)cc2)nc2c(NCC3CCN(C)CC3)nc(C)nc21	none (no result: Epigenetic mod)
CCN(CC)c1ccc(NC(=O)C2CC3CCC2C3)cc1 (stereo unspecified)	Tau fil binding 25µM, ERK AVP block inconclusive
O=C(/C=C/c1ccc(O)cc1)c1cccs1	ERK AVP block 16µM (no result: Hsp90 Hop PPI, UbGFP stabilizer, Tau fil binding, Epigenetic mod, HBB splicing)
COc1ccccc1NC(=O)N1CCc2[nH]c3ccc(Cl)cc3c2C1	ERK AVP block 25.1µM
COc1ccc(-c2nnc3ccc(SCC(=O)N4CCN(c5ccccc5)CC4)nn23)cc1	none
O=c1ccc2c(o1)/C(=C/C=C(Cl)Cl)CCC2	Tau fil binding 2µM
CCOC(=O)c1sc2nc(N3CCOCC3)c3c(c2c1N)CCN(C)C3	Tau fil binding 7.94µM
c1ccc(-c2cccc(N3CC[C@@]4(CCCNC4)C3)c2)cc1	Hsp90 Hop PPI inconclusive, Tau fil binding 13µM
Oc1c(CN2CCc3ccccc3C2)cc(Cl)c2cccnc12	ERK AVP block inconclusive (no result: Epigenetic mod)
O=C(O)c1cc(=O)[nH]c(=S)[nH]1	none
NC(=O)[C@@H]1CCCN1Cc1ccc2c(c1)OCO2	none
N#Cc1c(-c2ccco2)c2c([nH]c1=S)CCCC2	Tau fil binding 32µM, ERK AVP block inconclusive
COCCn1c(CN2CCN(c3ccc(OC)cc3)CC2)nc2c1c(=O)n(C)c(=O)n2C	none
O=C(Nc1nc(-c2ccc3c(c2)OCO3)cs1)C1COc2ccccc2O1 (stereo unspecified)	none (no result: Epigenetic mod, ERK AVP block)
OCCCCNc1cccc2ccccc12	Tau fil binding 25µM (no result: HBB splicing)
NC(=O)NCC12CC3CC(CC(C3)C1)C2	none
